Assay results: PubChem BioAssay (NCI)
The panel holds about 79,000 compounds, 15% with a hit somewhere; the sample as a whole holds those more often. The source made the active and inactive calls. Rule as the data show it: active = growth inhibition above about 70%; inactive = the rest.

How the values were obtained:
[1] = NCI Yeast Anticancer Drug Screen. Data for the rad50 strain (AID 155);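 also: 0% = growth of vehicle-only cultures of the same strain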; settings: S. cerevisiae rad50 strain growth inhibition; at 50.0 µM; stronger effect = higher value
In short: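 Compounds were tested on a yeast strain with an engineered DNA damage repair alteration; the reported value is growth inhibition normalised to vehicle treatment.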

[2] = NCI Yeast Anticancer Drug Screen. Data for the mec2-1 strain (AID 157); settings: S. cerevisiae mec2-1 strain, at 50.0 µM, stronger effect = higher value
In short: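 Each compound was tested on mec2-1 yeast, a strain altered in DNA damage repair or cell cycle control. Growth inhibition is reported relative to vehicle.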

[3] = NCI Yeast Anticancer Drug Screen. Data for the sgs1 mgt1 strain (AID 161);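 also: 0% = growth of cultures given vehicle only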; settings: S. cerevisiae sgs1 mgt1 strain, at 50.0 µM, stronger effect = higher value
In short: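 Inhibition of yeast growth, normalised to vehicle-treated controls, is reported for a strain bearing genetic alterations in DNA damage repair.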

[4] = NCI Yeast Anticancer Drug Screen. Data for the cln2 rad14 strain (AID 165);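 also: 0% = growth equal to vehicle treated cultures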; settings: S. cerevisiae cln2 rad14 strain, at 50.0 µM, stronger effect = higher value
In short: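 Test compounds were added to cln2 rad14 yeast cultures; inhibition of growth was then determined by comparison with vehicle treatment.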

[5] = NCI Yeast Anticancer Drug Screen. Data for the bub3 strain (AID 167); settings: S. cerevisiae bub3 mutant strain, at 50.0 µM, stronger effect = higher value
In short: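 Growth of a checkpoint-deficient yeast mutant is measured after compound exposure. Values represent inhibition relative to vehicle.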

[6] = NCI Yeast Anticancer Drug Screen. Data for the mlh1 rad18 strain (AID 175); settings: S. cerevisiae mlh1 rad18 strain growth inhibition; at 50.0 µM; stronger effect = higher value
In short: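 Inhibition values reflect reduced growth of mutant yeast versus vehicle-treated controls following compound exposure; the mutations affect DNA damage repair.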

Measured: growth inhibition

CN(C)Cc1c(-c2ccccc2)c(-c2ccccc2)c2ccccn12
inactive: [1] -7.15% | [2] -21.8% | [3] 14.1% | [4] 2.8% | [5] 0.75% | [6] 9.6%

CCC(=O)C(CC)c1ccccc1 (configuration not stated)
inactive: [1] 9.25% | [2] -8% | [3] -4.8% | [4] 2.2% | [5] 4.4% | [6] 4.55%

CCCCOc1cc(C(=O)O)ccc1[N+](=O)[O-]
inactive: [1] -10.7% | [2] -19.4% | [3] -10.3% | [4] -5.75% | [5] -19.2% | [6] -3.1%

OC(c1ccccc1)(C1CCNCC1)C1CC1 (configuration not stated)
inactive: [1] 9.8% | [2] -10.4% | [3] -4% | [4] -20.4% | [5] -16.6% | [6] -6.45%

CCCC(=O)OC(C)CC(C)C (configuration not stated)
inactive: [1] 6% | [2] -13.7% | [3] -12.2% | [4] -10.8% | [5] 2.2% | [6] 1.95%

CCCCCCCCCCCCCCCCCCn1cnc2c(=S)nc[nH]c21
inactive: [1] -37.5% | [2] -2.2% | [3] -0.75% | [4] -20.5% | [5] 0.5% | [6] -34.1%

Cc1cc(C)c2nc(N)sc2c1
inactive: [1] 24.3% | [2] 9.35% | [3] -5.8% | [4] -4.45% | [5] 12.4% | [6] 30.1%

C/C=C/C1OCCC(C)O1 (configuration not stated)
inactive: [1] 41.3% | [2] -12% | [3] 9.1% | [4] 21.1% | [5] 4.95% | [6] 11%

COc1ccc(COC(=O)Nc2ccc([N+](=O)[O-])cc2)cc1
inactive: [1] -38.2% | [2] -3.6% | [3] -28.1% | [4] -5.3% | [5] -18.5% | [6] -12.2%

CCOC(=O)C1C(=S)NC(=O)C1C#N (configuration not stated)
inactive: [1] 0.3% | [2] -0.05% | [3] 1.35% | [4] 0.75% | [5] 11.3% | [6] -4.7%

O=C(Cc1ccccc1)N/N=C(/c1nc2ccc([N+](=O)[O-])cc2[nH]c1=O)C(O)c1ccco1 (configuration not stated)
inactive: [1] -0.95% | [2] -9.75% | [3] -4.85% | [4] -79.2% | [5] -6.25% | [6] -2.8%

COC1(OC)OC(c2ccc([N+](=O)[O-])cc2)=C(c2ccc([N+](=O)[O-])cc2)OC1(OC)OC
inactive: [1] 56% | [2] 49.9% | [3] 38.5% | [4] 57.4% | [5] 49% | [6] 37.9%

COc1ccc2c(c1)CCC(c1nc3ccc(C)cc3[nH]c1=O)C2=O (configuration not stated)
inactive: [1] 7.95% | [2] 8.5% | [3] 7.95% | [4] 9.1% | [5] -4.65% | [6] 22.6%

Cc1cc(CN(C)C)cc(C(C)C)c1O
inactive: [1] 1.85% | [2] -0.9% | [3] -12% | [4] 34.1% | [5] 12.8% | [6] -3.95%

CC(C)(C)C1CC/C(=N\Nc2ccc([N+](=O)[O-])cc2[N+](=O)[O-])C(Cc2ccccc2)C1 (configuration not stated)
inactive: [1] 11.9% | [2] 21.1% | [3] 19.5% | [4] -26.6% | [5] 16.9% | [6] 0%

CC(=O)Nc1ccc2c(c1)C(=O)c1ccccc1-2
inactive: [1] 64.1% | [2] 16.1% | [3] 30.2% | [4] 26.3% | [5] -16.8% | [6] 31.4%

O=C(CCCc1ccccn1)c1ccccc1
inactive: [1] 1.8% | [2] 3.85% | [3] 2.5% | [4] 5.35% | [5] -31.6% | [6] -1.45%

CCN1C(=O)/C(=C/c2ccc(OCC(=O)O)cc2)SC1=S
inactive: [1] -6.9% | [2] -10.9% | [3] 0.35% | [4] -44.9% | [5] -2.2% | [6] -9.65%

O=c1c2ccccc2c(=O)n2n1C1CCC2C1
inactive: [1] 7.05% | [2] -0.55% | [3] -7.9% | [4] -3.75% | [5] 1.85% | [6] -6.15%

CNc1ncnc2c1cnn2-c1ccc(Cl)cc1
inactive: [1] -15.8% | [2] -6.85% | [3] -6.75% | [4] -37.4% | [5] 0.3% | [6] 4.25%

[N-]=[N+]=CC(=O)C(CN)(Cc1ccccc1)c1ccc(Cl)cc1 (configuration not stated)
inactive: [1] 35.1% | [2] 1.45% | [3] 9.1% | [4] -31.9% | [5] -9.45% | [6] 9.05%

Cn1c(Cc2ccccc2)c([N+](=O)[O-])c(=O)n(C)c1=O
inactive: [1] -0.2% | [2] -5.25% | [3] -2.1% | [4] -8.2% | [5] -6.35% | [6] -2.4%

Cn1ncc2c(=S)[nH]c(=O)[nH]c21
inactive: [1] 3.7% | [2] -0.2% | [3] -1.1% | [4] -4.95% | [5] 1.05% | [6] -0.1%

O=C(N/N=C1\CCc2ccccc2C1)N/N=C1\CCc2ccccc2C1
inactive: [1] 20.4% | [2] 17.1% | [3] 11.7% | [4] -5.85% | [5] -18.9% | [6] 9.6%

O=c1oc2ccccc2c(O)c1Cc1cccc(Cc2c(O)c3ccccc3oc2=O)c1
inactive: [1] 11.9% | [2] 5.05% | [3] 4.9% | [4] 9.3% | [5] -11.3% | [6] 5%

CSc1nc(Br)nc2c1ncn2C1CC(Oc2ccc(C)cc2)C(COc2ccc(C)cc2)O1 (configuration not stated)
inactive: [1] 13.4% | [2] 4.3% | [3] 22.1% | [4] 18.6% | [5] 17.1% | [6] -23.8%

CCCCCCN(CCCCCC)C1=CC(=O)C(=O)c2ccccc21
inactive: [1] 52.9% | [2] 31.8% | [3] 48.4% | [4] 60% | [5] 35.1% | [6] 54.2%

CC(O)C(C)(C)O (configuration not stated)
inactive: [1] 12.3% | [2] -8.85% | [3] 15.6% | [4] -13.4% | [5] 16.1% | [6] 4.15%

O=C(NNC(=S)Nc1ccccc1)c1nsc2ccccc12
inactive: [1] 43.5% | [2] 12.2% | [3] 35% | [4] 29.4% | [5] 28% | [6] 23.4%

C=CCN1C(=O)CC2[C@@H]3CCc4cc(O)ccc4C3CC[C@]2(C)C1=O (some centres not stated)
inactive: [1] -0.65% | [2] -12.7% | [3] -7.6% | [4] 22.8% | [5] 8% | [6] 1.25%

Cc1[nH]n(C(=N)N)c(=O)c1CCO
inactive: [1] -7.15% | [2] 11.6% | [3] -18.6% | [4] -6.35% | [5] 2% | [6] -50.7%

Nc1[nH]c(=S)[nH]c(=O)c1N=Cc1ccc2c(c1)OCO2
inactive: [1] 13.2% | [2] 10% | [3] 61.4% | [4] 12.7% | [5] 16.2% | [6] 9.7%

COCCN1CCC(CO)C1 (configuration not stated)
inactive: [1] 4.85% | [2] 11.5% | [3] 20.1% | [4] 2.05% | [5] 11.9% | [6] 10.5%

COC(=O)[C@H]1[C@H]2C[C@@H]3c4[nH]c5ccccc5c4CCN3C[C@H]2C[C@@H](OC(=O)c2cc(OC)c(OC)c(OC)c2)[C@@H]1OC
inactive: [1] 15.8% | [2] -7.35% | [3] 17.1% | [4] 5.6% | [5] 18.5% | [6] 17.3%

Cc1c(S)cnc2ccccc12
inactive: [1] -0.55% | [2] -6.25% | [3] 1.7% | [4] -66.6% | [5] -14.8% | [6] 2.85%

COc1ccc(C(=O)N2CCCCC2)cc1
inactive: [1] -31.1% | [2] -15.8% | [3] -3.8% | [4] -26.6% | [5] -0.9% | [6] -12.2%

C=C1SC(=Nc2ccc(Cl)cc2)N(c2nc(Cl)nc(Cl)n2)C12CCCCC2
inactive: [1] -16.4% | [2] -21.1% | [3] 19.4% | [4] 14% | [5] 10.2% | [6] 20.6%
